# Whole data set: some 18,000 sequences, median “TetR repression strength (sort-seq, GFP reporter)” near 0.23, cut for the highest 2% near 0.68. The sample holds the highest values, similar sequences and a random draw of the others, so the mix is not that of the screen.
# Target: TetR (class B, Tn10) (UniProt P04483)
# Test: TetR repression strength (sort-seq, GFP reporter) (relative to tetO2 = 1); higher = stronger repression
# Conditions: E. coli
# Procedure, shortened: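 Three independent transformations of E. coli SIG10-MAX were made with a low-copy plasmid library randomizing eight operator positions between a constitutive promoter and sfGFP, with constitutive TetR. Following 5 h at 37 °C in LB plus 50 µg/mL chloramphenicol, 10^6 cells went through FACS into 13 fluorescence bins, and each bin was sequenced by Illumina. Repression strength was defined as the top bin index plus one minus the read-weighted mean bin, divided by the unaltered operator's value. Averages included only members reaching ≥30 reads in all replicates with a CV ≤0.5.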
# Chain of TetR (class B, Tn10) (P04483 whole entry): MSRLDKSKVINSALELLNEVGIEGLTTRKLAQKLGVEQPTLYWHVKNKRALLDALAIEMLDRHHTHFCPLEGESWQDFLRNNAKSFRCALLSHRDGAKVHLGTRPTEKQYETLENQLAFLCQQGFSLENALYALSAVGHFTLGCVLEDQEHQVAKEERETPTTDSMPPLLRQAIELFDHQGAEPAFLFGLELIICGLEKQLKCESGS
row,Sequence,TetR repression strength
1,TCCCTTTCAGTTTGGGAGA,0.925
2,TCCCTTAGAGTCTATGAGA,0.159
3,TCCCTCAGAGTGCTGGAGA,0.475
4,TCCCTGTCAGTTATAGAGA,0.649
5,TCCCGAGGAGTCGGCGAGA,0.0782
6,TCCCAATCAGTCCGCGAGA,0.295
7,TCCCGGGTAGTTAGTGAGA,0.166
8,TCCCCGGGAGTGTGGGAGA,0.207
9,TCCCGTGTAGTGTTAGAGA,0.24
10,TCCCTGTTAGTGCTCGAGA,1.15
11,TCCCGCCGAGTAGTCGAGA,0.18
12,TCCCTCTCAGTTCGTGAGA,0.181
13,TCCCGGGTAGTCTGAGAGA,0.147
14,TCCCAATGAGTTCAGGAGA,0.243
15,TCCCTCTAAGTTAGTGAGA,0.241
16,TCCCGTCAAGTGCTTGAGA,0.848
17,TCCCCGACAGTGACCGAGA,1.08
18,TCCCTAAAAGTACAGGAGA,0.262
19,TCCCTAGTAGTTAGGGAGA,0.192
20,TCCCTCATAGTATTGGAGA,0.22
21,TCCCAATCAGTTGAAGAGA,0.279
22,TCCCTATGAGTTGAAGAGA,0.326

row,Sequence,TetR repression strength
1,TCCCTTTAAGTGCTGGAGA,0.3
2,TCCCCAGCAGTGCTTGAGA,0.311
3,TCCCTGCCAGTATAGGAGA,0.308
4,TCCCCAGTAGTAGTGGAGA,0.246
5,TCCCGAGTAGTTAACGAGA,0.857
6,TCCCCCTCAGTTGTAGAGA,0.237
7,TCCCTTAAAGTACACGAGA,0.377
8,TCCCGATAAGTGAGTGAGA,0.375
9,TCCCATTTAGTTCGGGAGA,1.09
10,TCCCTCTCAGTTATAGAGA,0.716
11,TCCCATCGAGTCTGAGAGA,0.218
12,TCCCGTCAAGTTCATGAGA,0.15
13,TCCCTATAAGTCGTAGAGA,0.503
14,TCCCGTCTAGTGAAGGAGA,0.315
15,TCCCACCGAGTTTTTGAGA,0.46
16,TCCCCGCGAGTAGGAGAGA,0.405
17,TCCCTATCAGTGATTGAGA,0.939
18,TCCCATGGAGTTTTAGAGA,0.281
19,TCCCTGCAAGTTTCGGAGA,0.0543
20,TCCCCAGGAGTCTAGGAGA,0.284
21,TCCCTGCGAGTGGGGGAGA,0.264
22,TCCCTTTGAGTCGCAGAGA,0.386

row,Sequence,TetR repression strength
1,TCCCCTTGAGTATGTGAGA,0.409
2,TCCCTATCAGTGAACGAGA,0.862
3,TCCCTATGAGTGAGCGAGA,0.278
4,TCCCAAAAAGTGGTGGAGA,0.203
5,TCCCATCCAGTCAATGAGA,0.0518
6,TCCCGGCGAGTGGGGGAGA,0.193
7,TCCCTCGTAGTCTGCGAGA,0.447
8,TCCCTTTCAGTCGAGGAGA,0.369
9,TCCCCATAAGTACAAGAGA,0.446
10,TCCCACTGAGTCAGAGAGA,0.279
11,TCCCGATGAGTTAGAGAGA,0.749
12,TCCCTGATAGTCTTGGAGA,0.231
13,TCCCCATGAGTTAGCGAGA,0.188
14,TCCCGATAAGTTGCGGAGA,0.185
15,TCCCATACAGTCGTAGAGA,0.0752
16,TCCCTTTGAGTCTTTGAGA,0.181
17,TCCCTCCTAGTGCGAGAGA,0.151
18,TCCCGAGCAGTGAGAGAGA,0.689
19,TCCCCACCAGTGAGGGAGA,0.933
20,TCCCGAGCAGTGATGGAGA,0.371
21,TCCCAGCAAGTATGCGAGA,0.282
22,TCCCTAGTAGTGTGGGAGA,0.216

row,Sequence,TetR repression strength
1,TCCCCTAGAGTGCAAGAGA,0.552
2,TCCCTATGAGTGTCAGAGA,0.238
3,TCCCGAGGAGTGCTCGAGA,0.126
4,TCCCTCTTAGTAAAAGAGA,0.342
5,TCCCCTCTAGTAGGTGAGA,0.12
6,TCCCGGGGAGTAGCTGAGA,0.709
7,TCCCTCACAGTGATAGAGA,0.513
8,TCCCGTCGAGTCCCGGAGA,0.402
9,TCCCCGTCAGTGATAGAGA,0.35
10,TCCCGAGCAGTGAAAGAGA,0.755
11,TCCCCGTTAGTTAAGGAGA,0.149
12,TCCCTAAAAGTGTAGGAGA,0.131
13,TCCCTGCTAGTGGGGGAGA,0.0729
14,TCCCTCGGAGTCTGAGAGA,1.02
15,TCCCCGAGAGTCCTAGAGA,0.235
16,TCCCCTCCAGTGGGGGAGA,0.225
17,TCCCTATCAGTGCTAGAGA,0.841
18,TCCCCATCAGTGCTGGAGA,0.157
19,TCCCTGTTAGTGGTCGAGA,0.187
20,TCCCATTGAGTTGCTGAGA,0.153
21,TCCCTATCAGTGTGAGAGA,0.919
22,TCCCAGGTAGTCGGCGAGA,0.113

row,Sequence,TetR repression strength
1,TCCCTAGTAGTACTGGAGA,0.176
2,TCCCGATGAGTCAGGGAGA,0.174
3,TCCCCTGGAGTTGGGGAGA,1.09
4,TCCCCAGTAGTCCCTGAGA,0.945
5,TCCCGAGCAGTTATAGAGA,0.686
6,TCCCTAAGAGTCCTCGAGA,0.353
7,TCCCTACCAGTGCAAGAGA,0.199
8,TCCCTTGGAGTAACAGAGA,0
9,TCCCAGTCAGTAGGCGAGA,0.16
10,TCCCAGAGAGTGGAAGAGA,0.148
11,TCCCCATCAGTCCTCGAGA,0.327
12,TCCCTTGTAGTCCGGGAGA,0.387
13,TCCCAATCAGTTTGAGAGA,0.144
14,TCCCTATCAGTGACCGAGA,0.944
15,TCCCTGATAGTTGGCGAGA,0.317
16,TCCCAAGTAGTCACGGAGA,0.295
17,TCCCGTTGAGTATATGAGA,0.229
18,TCCCGTCGAGTTAAGGAGA,0.815
19,TCCCGGTGAGTGAACGAGA,0.819

# Source: a collection of fitness landscapes (doi:10.1038/s41467-024-54723-y)
